# Source: PubChem BioAssay AID430 (Sanford-Burnham Center for Chemical Genomics, 2006)
# Hit rate of the full screen: of about 63,000 compounds, about 1,100 (1.7%) were called active. Rule as the data show it: active = cytotoxicity above about 50%; inactive = the rest. For the sample, actives were picked, then their nearest neighbours and some compounds at random. Potency and affinity values are given separately.
# Test: cytotoxicity in HPDE-C7 cells, cell-based, fluorescence, HTS (AID 430);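 also: cells exposed to compound for 48 hours before viability readout; 0% = vehicle and 100% = reference cytotoxic drug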
# Conditions: HPDE-C7 pancreatic duct cells viability, at 10 µM, hits give high values
row,SMILES,cytotoxicity
1,O=c1ccnc(S/C=C/c2ccccc2)[nH]1,-11.2% (inactive)
2,Cc1ccc(S(=O)(=O)N(C)CC(=O)N2CCN(c3ccccn3)CC2)cc1,6.4% (inactive)
3,CCOC(=O)CC(=O)CSC1=C(C#N)C(c2ccccc2OC)CC(=O)N1 (stereo not given),43.6% (inactive)
4,CCCc1[nH]nc2c1C(c1ccccc1OC)C(C#N)=C(N)O2 (stereo not given),4.9% (inactive)
5,Cn1c(=O)c2c(nc(SCC(=O)NC3CCCCC3)n2C)n(C)c1=O,-18.4% (inactive)
6,Cc1c(N=Cc2cc3c(cc2Cl)OCO3)c(=O)n(-c2ccccc2)n1C,-3.1% (inactive)
7,O=C1c2ccccc2C(=O)N1Cc1ccco1,-1.5% (inactive)
8,O=C(CC(SCc1ccco1)c1ccc(O)cc1)c1cccs1 (stereo not given),54.4% (active)
9,COc1ccccc1Nc1nc2ccccc2n1C,-9% (inactive)
10,COc1cc(-c2nnc3n2N=C(c2ccccc2)CS3)cc(OC)c1OC,57.4% (active)
11,Cc1ccc(C)c(NC(=O)CCn2nc(C)cc2C)c1,-17.9% (inactive)
12,CCOc1ccccc1C1CC(=O)NC2=C1C(=O)CCC2 (stereo not given),30.3% (inactive)
13,O=C(Nc1nnc(-c2cccs2)o1)c1ccco1,-23% (inactive)
14,CCC(=O)Nc1ccc(S(=O)(=O)Nc2cccc(C)c2)cc1OC,3.2% (inactive)
15,Cc1ccc(S(=O)(=O)C2(C(=O)N3CCCCCC3)CC2)cc1,6% (inactive)
16,O=C(O)CCc1cc(I)c(Oc2ccc(O)c(I)c2)c(I)c1,92.3% (active)
17,Cc1cc(NC(c2cccnc2)c2ccc3cccnc3c2O)no1 (stereo not given),9% (inactive)
18,COCCn1c(=N)c(C(=O)NCCc2ccccc2)cc2c(=O)n3cccc(C)c3nc21,-51.7% (inactive)
19,COc1cc(OC)cc(-c2nnc(SCC(=O)N3c4ccccc4Sc4ccccc43)o2)c1,-10.6% (inactive)
20,Cc1cc2c(cc1C)NC(CC(=O)NCc1ccccc1)C(=O)N2 (stereo not given),1.1% (inactive)
21,CN1CCN(c2nc(-c3cccs3)cc(C(F)(F)F)n2)CC1,1.7% (inactive)
22,COc1ccccc1N1CCN(Cc2ccco2)CC1,-25.7% (inactive)
23,CC1CCN(C(=O)CSc2nnc(-c3cc4ccccc4cc3O)n2Cc2ccco2)CC1,22.2% (inactive)
24,COc1ccc2[nH]c3c(N4CCN(Cc5ccc6c(c5)OCO6)CC4)ncnc3c2c1,50.6% (active)

row,SMILES,cytotoxicity
1,COc1ccc(Cc2nnc(SCC(=O)NCC3CCCO3)o2)cc1 (stereo not given),0.6% (inactive)
2,Cc1[nH]c2ccc(-c3nnc(SCC(=O)c4ccc(F)cc4)o3)cc2c1C,1.7% (inactive)
3,CCCCOc1ccc(C(=O)N2CCCCCC2)cc1,-14.5% (inactive)
4,CCC(=O)Nc1nonc1-c1nc2ccccc2n1Cc1ccccc1,6.6% (inactive)
5,O=C(O)c1[nH]c2ccc(Cl)cc2c1CC(=O)N1CCN(c2ccccc2)CC1,5.3% (inactive)
6,COc1ccc(/C(O)=C2/C(=O)C(=O)N(Cc3cccnc3)C2c2ccccn2)cc1 (stereo not given),-4.2% (inactive)
7,CCCCCOC(=O)c1ccc(NC(=O)c2ccco2)cc1,65.9% (active)
8,COc1cc(C2C(C#N)=C(C)NC3=C2C(=O)CC(C)(C)C3)cc(OC)c1O (stereo not given),3.7% (inactive)
9,COCCn1nnnc1C(c1ccc(OC)cc1OC)N1CCN(c2ccccc2)CC1 (stereo not given),-2% (inactive)
10,CCC(C)(C)n1nnnc1C(c1cc2ccc(OC)cc2[nH]c1=O)N1CCc2ccccc21 (stereo not given),50.8% (active)
11,COc1ccccc1-c1cc(C(F)(F)F)nc(N2CCOCC2)n1,-5.9% (inactive)
12,COc1ccc(OCc2nc(N)nc(Nc3cccc(C)c3C)n2)cc1,-10.3% (inactive)
13,O=C(O)c1cccnc1Oc1ccccc1,-7% (inactive)
14,Clc1ccccc1Cn1nnc2c(Nc3ccccc3)ncnc21,-6.8% (inactive)
15,O=C(c1cc(-c2cccs2)on1)N1CCN(c2ccc(F)cc2)CC1,11.3% (inactive)
16,C=C1c2ccc(C)cc2NC(=O)N1c1ccccc1,-11.1% (inactive)
17,Cc1ccc2c(n1)sc1c(N)ncnc12,9.8% (inactive)
18,COc1ccc2nc(NC(=O)CN(c3ccc(C)cc3)S(=O)(=O)c3c(C)nn(C)c3C)sc2c1,10.7% (inactive)
19,Cc1ccc(NC(=O)C2CCCN2S(=O)(=O)c2ccc(F)cc2)c(C)c1 (stereo not given),-6.1% (inactive)
20,CC(=O)Oc1c(S(=O)(=O)c2ccccc2)c(C)nn1C(C)(C)C,13.3% (inactive)
21,CCOCCOC(=O)C1=C(C)N(C)C(=O)NC1c1ccccc1Cl (stereo not given),-0.5% (inactive)
22,CCOC(=O)c1[nH]c(C)c(C(=O)N2CCN(c3cccc(Cl)c3)CC2)c1C,13.5% (inactive)
23,COc1ccc(S(=O)(=O)N(CC(=O)O)c2ccc(C)cc2)cc1,-20.8% (inactive)
24,COC(=O)C1=C(C)N(c2ccc(F)c(Cl)c2)C(=O)C1,-5.3% (inactive)

row,SMILES,cytotoxicity
1,CCCCSCCCNC(=O)CS(=O)Cc1nc(-c2cccc(C)c2)oc1C (stereo not given),-17.4% (inactive)
2,COc1cccc(-c2cc(C(F)(F)F)nc(N3CCN(c4ccccc4)CC3)n2)c1,72.4% (active)
3,Nc1nc(-c2ccc(Cl)cc2)nn1C(=O)c1cccnc1,9.3% (inactive)
4,CCN(CC)S(=O)(=O)c1ccc(NC(=O)CSc2nnc(-c3ccc(F)cc3)o2)cc1,-7.7% (inactive)
5,Oc1ccc(-c2nc3cnccn3c2Nc2ccc3c(c2)OCCO3)cc1,3.8% (inactive)
6,Cc1ccc(Oc2ccc(NC(=O)c3ccco3)cc2)cc1,78.8% (active)
7,COC(=O)c1sc(NC(=O)Cc2cccs2)nc1C,-9.1% (inactive)
8,COc1cc(OC)cc(C(=O)NC2CCN(Cc3nnnn3Cc3cccs3)CC2)c1,-7.1% (inactive)
9,c1ccc(CCc2nc(-c3ccccn3)no2)cc1,6.2% (inactive)
10,COc1ccc(Cn2nnnc2CN2CCOCC2)cc1,-5.5% (inactive)
11,COC(=O)c1ccc(Nc2cc(C)nc3nc(C)nn23)cc1,5.7% (inactive)
12,COC(=O)CSC1=C(C#N)C(c2ccc(F)cc2)CC(=O)N1 (stereo not given),10.1% (inactive)
13,S=C1SCN(Cc2ccccn2)CN1Cc1ccco1,64.7% (active)
14,CC1=CC(C)(C)N(C(=O)c2ccc(F)cc2)c2cc3c(cc21)OCO3,-5.1% (inactive)
15,O=C(C1=C(O)C(=O)N(CCN2CCOCC2)C1c1cccs1)c1cc2ccccc2o1 (stereo not given),-34.2% (inactive)
16,COc1ccc(CCNC(=O)C2CCCN(S(=O)(=O)c3cccc4nonc34)C2)cc1OC (stereo not given),-21.9% (inactive)
17,O=C(NCc1ccco1)c1sc(=S)n2c1[nH]c(=O)c1ccccc12,82.7% (active)
18,CCOC(=O)c1c(C)oc2c1c(C=NC1CCS(=O)(=O)C1)c(O)c1ccccc12 (stereo not given),28.9% (inactive)
19,CN1Cc2cc(C(=O)c3cc(Cl)cc(CSc4ncccn4)c3O)cnc2NC1=O,68.2% (active)
20,N#CC1=C(N)Oc2cc(N)ccc2C1C1CC=CCC1 (stereo not given),59.8% (active)
21,CCCCN1C(=O)C(O)(CC(=O)c2c(C)n[nH]c2C)c2cc(Br)ccc21 (stereo not given),7.7% (inactive)
22,Cc1ccc(O)c(CC(C)C)n1,-4.7% (inactive)
23,O=C(NC1CCCCCCC1)c1c(O)c2ccccc2[nH]c1=O,-13.7% (inactive)
24,COc1ccc(CC(NC(C)=O)C(=O)N2CCN(C(=O)Nc3ccc(Cl)cc3)CC2)cc1OC (stereo not given),4.9% (inactive)

row,SMILES,cytotoxicity
1,CN(C)c1ccc2c(c1)OC(N)=C(C#N)C2c1cccc(F)c1 (stereo not given),62.6% (active)
2,Cn1nnc(NC(=O)c2ccc(C(C)(C)C)cc2)n1,-6.6% (inactive)
3,COc1cccc(C(=O)Nc2ccc(C)cc2)c1,-1.9% (inactive)
4,COc1cccc(C(=O)/C=C/Nc2cc(C)ccc2O)c1,65.2% (active)
5,Cc1noc(C)c1S(=O)(=O)Nc1ccc(C(=O)N2CCc3ccccc3C2)cc1,-2.2% (inactive)
6,Cc1ccc2[nH]c3c(N4CCOCC4)ncnc3c2c1,5.1% (inactive)
7,CCOC(=O)COc1cccc2c(=O)n(CC(=O)N3CCN(C(=O)OCC)CC3)ccc12,-9.2% (inactive)
8,O=C1COc2ccc3ccccc3c2CN1,-6.8% (inactive)
9,CCOC(=O)c1sc(NC(C)=O)c(C(=O)OCC)c1C,4.3% (inactive)
10,Cc1cccn2c(=O)c3cc(C#N)c(=N)n(CCN4CCOCC4)c3nc12,5% (inactive)
11,N=c1c(S(=O)(=O)c2ccccc2)cc2c(=O)n3ccccc3nc2n1Cc1ccco1,-0.3% (inactive)
12,Cc1cc(NC(=O)COC(=O)c2ccc(S(=O)(=O)N3CCCc4ccccc43)cc2)no1,58.6% (active)
13,O=C(CN1CCN(c2ccc(F)cc2)CC1)Nc1ccc(-n2cnnn2)cc1,16.2% (inactive)
14,CCOc1ccc(S(=O)(=O)n2cnc3cc(C)c(C)cc32)cc1,8.7% (inactive)
15,O=C(CSc1nc2ccccc2c(=O)n1Cc1ccco1)NCc1ccco1,-1.8% (inactive)
16,CCCCCCSC1=C(C#N)C(c2ccc(C)o2)CC(=O)N1 (stereo not given),-8% (inactive)
17,CCN(CC(=O)Nc1ccccc1C(=O)OC)S(=O)(=O)c1ccc(OC)cc1,1.1% (inactive)
18,O=C(CSc1nnc(-c2ccccc2Br)o1)N1CCN(C(=O)c2ccco2)CC1,-13.5% (inactive)
19,O=c1c2ccccc2oc2ncccc12,-24.9% (inactive)
20,CCN(CC)S(=O)(=O)c1ccc(-c2nnc(SCC(=O)Nc3ccc4c(c3)OCO4)o2)cc1,3.5% (inactive)
21,Cc1nnc(C)n1/N=C/c1cc(Br)cc(Br)c1O,79.9% (active)
22,CCC(=O)Nc1nc(C)nc(C)c1C(C)=O,-5.6% (inactive)
23,COc1ccc(N2CCN(C(=O)c3ccc(S(=O)(=O)N4CCOCC4)cc3)CC2)cc1,3.1% (inactive)
